High-throughput results: PubChem, National Center for Advancing Translational Sciences (NCATS)
Rows were chosen to be rich in hits. Some 19% of all compounds tested hit in one or more screens of this group.
TDP1 cell CPT: DT40-hTDP1 cell growth loss with CPT; chicken DT40 Tdp1-/-;hTDP1 cells + 20 nM CPT, ATP luminescence, 48 h; Potency, µM (top dose mostly 46.2 µM), inactives show at the highest dose activity change, negative = growth inhibition, hits mostly inhibitors; 12% of 420,000 active; AID 686979; also: potency is read from the fitted curve at half-maximal effect; nearly all actives have a fitted effect of over 55% in size
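Chicken DT40 Tdp1-/- cells complemented with human TDP1, 400 cells/well, exposed to compounds plus 20 nM camptothecin for at least 48 h at 37 C; viability read as ATP content by CellTiter-Glo luminescence.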
HT1080 IDH1KD tx: toxicity to HT-1080 IDH1 knockdown cells (counter line); 2% of 360,000 active; AID 686971; HT-1080 IDH1 knockdown viability, ATP luminescence, 48 h; Potency, µM (series often up to 46.1 µM), for the others: at the highest dose activity, negative = toxicity, most hits filed as cytotoxic;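 also: potency is read from the fitted curve at half-maximal effect; 0% = DMSO wells and -100% = cell-free medium wells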
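Viability of IDH1-knockdown HT-1080 fibrosarcoma cells was assessed by CellTiter-Glo after 48 h at 37 °C with titrated compound; concentration-effect curves were classified by fit quality and response size.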
TDP1 cell noCPT: qHTS for Inhibitors of human tyrosyl-DNA phosphodiesterase 1 (TDP1): qHTS in cells in absence of CPT; 15% of 420,000 active; DT40 Tdp1-/- hTDP1 cells, no CPT, ATP luminescence, 48 h; AID 686978, 2013; Potency, µM (doses to about 46.2 µM), for the others: at the top dose activity change, negative = growth inhibition, most hits filed as inhibitors; also: potency is read from the fitted curve at half-maximal effect; nearly all actives have a fitted effect of over 55% in size
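A cellular qHTS used chicken DT40 cells lacking endogenous Tdp1 but carrying stably transfected human TDP1. Compounds were applied without camptothecin, and cell growth kinetics were judged by ATP-dependent luminescence after ≥48 hr.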
IL-1B inflam inh: inhibitors of inflammasome signaling (IL-1 beta secretion). THP-1 LPS/ATP IL-1B secretion, AlphaLISA, 16 h; hits give low values. activity change, % at 57.5 µM. 4.7% of 360,000 active; in the data active = activity change below about -50%; inconclusive = mostly about -30% to -49%
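Secreted IL-1B measured by AlphaLISA bead assay after 16 h compound exposure of THP-1 cells; compounds (final up to 57.5 uM) added 1 h before LPS (250 ng/mL) and ATP (1.25 mM) stimulation; lower signal means less secretion.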
HT1080-NT tox: kills 2HG-producing HT-1080-NT fibrosarcoma cells; Potency, µM (top dose mostly 46.1 µM), for the others: at the highest dose activity, negative = less viability, actives largely listed as cytotoxic; 1.6% of 360,000 active; HT-1080-NT fibrosarcoma viability, CellTiter-Glo ATP luminescence, 48 h;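 also: NT is the 2HG producing partner of a matched IDH1 knockdown line; potency is read from the fitted curve at half-maximal effect; 0% = DMSO-treated cells and -100% = media-only wells without cells; nearly all actives have a fitted effect of over 55% in size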
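HT-1080-NT fibrosarcoma cells (2HG-overproducing), 750 cells/well in RPMI with 5% FBS, dosed after 2 h and incubated 48 h at 37C. CellTiter-Glo luminescence normalized to DMSO and no-cell wells; concentration-response curves fitted and classed.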
ELG1 repair inh: inhibitors of ELG1-dependent DNA repair in HEK293T cells; HEK293T ELG1-luciferase reporter, luminescence, 16 h; DNA damage induced by 5-fluorouridine; Potency, µM (top dose mostly 46.1 µM), for the others: top-dose activity change, negative = inhibition, hits mostly inhibitors; 2.3% of 330,000 active; AID 504467; also: potency is read from the fitted curve at half-maximal effect; nearly all actives have a fitted effect of over 55% in size
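Cells (2,000 per well) received 5-fluorouridine plus test compound or DMSO and were incubated 16 hr at 37 °C, 5% CO2. Luciferase activity was read by luminescence 30 min after ONE-Glo addition; signal suppression marked inhibition of damage-induced ELG1 function.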
Starred values were filed as active, the others as inactive; u = inconclusive; x = not tested or not shown; ! = a repeat was not active; [ ] = another dose, or the depositor's remark. Unless noted, calls follow the shape of the dose curve; as a rule, active = well fitted curve in the direction sought with a large enough effect; inconclusive = small, poorly fitted or top-dose-only effect, or another doubt; inactive = no such curve, though single readings can be large; an effect the other way counts as inactive or inconclusive. Unless noted, % is scaled to controls: 0 for no effect and ±100 for the full control effect.

SMILES	TDP1 cell CPT	HT1080 IDH1KD tx	TDP1 cell noCPT	IL-1B inflam inh	HT1080-NT tox	ELG1 repair inh
COc1ccc(OC)c(C(=O)c2ccc(C(=O)Nc3ccccc3)cc2)c1	-9%	-7%	-25%	-13	-2%	-6%
N#C/C(=C\c1cccc([N+](=O)[O-])c1)c1nnc2n1CCCCC2	u	-21%	u	-91*	-15%	-25%
CCOC(=O)c1c(C)[nH]c(CCC(=O)Nc2ccccc2OCC)c1C	u	x	23µM*	x	x	x
Cc1ccc(Cl)c(OCC(=O)Nc2cc(S(=O)(=O)N3CCOCC3)ccc2N2CCCC2)c1	16µM*	0%	-61%	-59*	1%	u
CC(NC(=O)c1ccccc1)C(=O)NC1=NCCS1 (stereo unspecified)	-1%	1%	0%	-1	-4%	19%
COc1ccc(OCc2nnc(SCC(=O)NC3CC3)n2C)cc1	-1%	-1%	-9%	-7	2%	-1%
Cc1nn(Cc2c(F)c(F)c(F)c(F)c2F)c(C)c1NC(=O)c1nn(C)cc1Br	u	2%	-16%	u	8%	-22%
CCOC(=O)c1c(NC(=O)CN2C(=O)NC3(CCCCCC3)C2=O)sc(C)c1-c1ccc(C)cc1	23µM*	u	16µM*	-9	-25%	11%
COc1ccc(CNC(=O)c2ccc3c(c2)nc2n3CCCCC2)c(OC)c1	5%	x	-19%	x	x	x
CCCc1nc2ccc(C(=O)OC)cn2c1Cc1ccc(C)cc1	18µM*	-21%	23µM*	17	u	x
COc1cccc(Nc2nc(-c3sc(NC(=O)c4ccccc4)nc3C)cs2)c1	18µM*	-25%	21µM*	-5	u	u
O=C(CSc1nc2ccc(Cl)cc2[nH]1)NCc1ccco1	-22%	-4%	u	-67*	-8%	2%
COc1ccc(-c2cc(NC=O)c3ncc(-c4cnn(C)c4)n3c2)cc1	u	u	u	0	u	x
CCOc1ccc(CC(=O)Nc2cccc(-c3nc4cccnc4s3)c2C)cc1	-15%	x	-6%	x	x	x
Cc1c(Cl)cccc1NC(=O)c1ccc2c(c1)nnn2C1CCCC1	2.6µM*	x	2.6µM*	x	x	x
O=C(NCc1ccccc1F)C1CCCN1S(=O)(=O)c1ccc(F)cc1 (stereo unspecified)	u	0%	-23%	7	-5%	-3%
COc1ccc(CN2CCN(Cc3c[nH]c4ccccc34)CC2)cc1	6.5µM*	-17%	13µM*	x	-11%	-24%
O=C1CCC(C(=O)N2CCN(c3cnccn3)CC2)CN1CCc1cccc(F)c1 (stereo unspecified)	-9%	5%	21%	5	-3%	2%
Cc1cccc(NC(=S)N(CCCN2CCOCC2)Cc2cn(C)c3ccccc23)c1	18µM*	0%	u	-7	-7%	u
CCOC(=O)c1cc(-c2ccccc2)n(CCC(=O)Nc2ccc(C(F)(F)F)cc2)c1C	7.3µM*	x	7.3µM*	x	x	x
CCN(CC(=O)Nc1ccc(OC)cc1)C(=O)c1cc(-c2cccs2)nn1-c1ccccc1	u	-16%	16µM*	-11	-3%	u
COc1ccc(-c2csc3ncnc(Nc4ccc(OC)c(OC)c4)c23)cc1	u	x	8.2µM*	x	x	x
O=C(c1csc2ccccc12)N1CCN(c2ccc(Cl)c(Cl)c2)CC1	21µM*	22%	23µM*	-13	1%	-5%
CC1(C(=O)Nc2cccc(C#N)c2)CCN1C(=O)c1ccccc1CCc1ccccc1 (stereo unspecified)	u	-22%	23µM*	-11	-23%	x
COc1ccccc1N1CCN(/N=C/C(Cl)=C/c2ccccc2)CC1	26µM*	-12%	16µM*	u	-2%	u
SMILES	TDP1 cell CPT	HT1080 IDH1KD tx	TDP1 cell noCPT	IL-1B inflam inh	HT1080-NT tox	ELG1 repair inh
CC(=O)CCC(=O)N1CCC(n2c(C3CCCO3)nc3cc(C(F)(F)F)ccc32)CC1 (stereo unspecified)	-8%[9.04 µM]	x	-1%	x	x	x
CCCCn1c(N)c(N(CCC(C)C)C(=O)c2ccc(N3CCCC3=O)cc2)c(=O)[nH]c1=O	-5%	5%	-9%	-7	10%	1%
CN(C)c1ccc(CNc2nc(-c3ccco3)nn2S(C)(=O)=O)cc1	-28%	x	u	x	x	x
CCc1ccc(CNC(=O)C2CCCN(S(=O)(=O)N(CC)c3ccccc3)C2)cc1 (stereo unspecified)	u	-7%	u	30	-6%	-4%
O=[N+]([O-])c1ccc2c(c1)-c1ccccc1C2=NO	18µM*	6%	16µM*	-75*	0%	x
Cc1ccc(NC(=O)c2ccc(NC(=O)N3CCSc4nc(C)cc(C)c43)cc2)c(Cl)c1	u	x	-20%	x	x	x
Cn1nc(-c2ccc(N3CCN(CCO)CC3)c([N+](=O)[O-])c2)c2ccccc2c1=O	17%	-18%	u	-23	-3%	u
Cc1cc(NCCCN2CCOCC2)n2ncc(-c3ccc(Cl)cc3)c2n1	u	-14%	u	-17	-16%	u
Fc1ccc(-n2cc(-c3ccccc3)c3c(N4CCOCC4)ncnc32)cc1	21µM*	8%	21µM*	-6	-6%	21µM*
COc1ccc(CN2CCN(C(c3ccc(F)cc3)c3ccc(F)cc3)CC2)c(OC)c1OC	2.6µM*	u	2.9µM*	-24	u	x
CCc1ccccc1NC(=O)CSc1nc2n[nH]c(C)c2c(=N)n1-c1ccc(OC)cc1	9.2µM*	-24%	8.2µM*	u	-17%	-25%
Cc1ccc(Nc2nc(N)c([N+](=O)[O-])c(N3CCOCC3)n2)cc1C	23µM*	-1%	21µM*	-3	-2%	13µM*
C[C@H]1CN([C@@H](C)CO)C(=O)Cc2cc(NC(=O)CCC(F)(F)F)ccc2O[C@H]1CN(C)S(C)(=O)=O	12%	10%	3%	14	11%	12%
O=C(NCCc1ccccc1)C1CCC(Cn2c(=O)c3ccccc3n(Cc3cccc(Cl)c3)c2=O)CC1 (stereo unspecified)	u	25%	15µM*	25	19%	x
O=C(NCc1ccco1)C1(S(=O)(=O)c2ccccc2)CC=CC1	u	6%	-15%	35	12%	-1%
COc1ccc(N2C(=O)Cc3ccccc3C2=O)cc1	u	17%	13µM*	-13	23%	-1%
CCOC(=O)c1cccc(NC(=O)c2ccc3c(Cl)c4c(nc3c2)CCC4)c1	u	x	29µM*	x	x	x
